Experimental data taken from article PMC12864922, “TDP-43 directly inhibits mRNA accumulation in neurites through modulation of mRNA stability”.
In all, about 9,900 sequences were measured (“r (bound/input frequency ratio)”: median about 0.7, highest 2% from about 6.5 on). Only a selection was taken, and the highest values are over-represented in it overall.

B1: ENSMUSG00000004113.29|Cacna1b (ssRNA)
RNA: GGGAGUUCUACAGUCCGACGAUCGCUUCGAUAUCCGCAUGCUACACUCACCUUUGAAGAGGCAGUGGCCACCAACUCUGGCCGCUCCUCCAGGACUUCCUAUGUGUCCUCCCUCACUUCCCAAUCCCACCCUCUCCGCCGUGUACCCAAUGGCUAUCACUGCACUUUGGGACUCAGCACUGGCGUCCGGGCGCGGCACAGCUACCACCACCCCGAUCAGGACCACUGGUGCUAGCUGCACCACGACCACCCAUGUACCAGCUCCAUGGGUGAGGGUUCCAGUUGAUGAGUUUUAUCAUCCGCUCUCUUGCGGUCGCACUAGUGUGGAAUUCUCGGGUGUCAAGG
B2: ENSMUSG00000034801.222|Sos2 (ssRNA)
RNA: GGGAGUUCUACAGUCCGACGAUCGCUUCGAUAUCCGCAUGCUAUGUAAGUCUGGAACAAAAGUGUCUUAUGGCAUAAGAACCAACUGCCAUUGUCAAACCUAUUAACUGUCUUUAAUCUCGUGUUAACUGAAAUUUUUGAAAAGUUUUUCCAGAUUAGUAAUAUUUAAACAGAAAAUACUUUAAAAAGCUUUAUUAAAUUUUUUAAUCAGGAUAAAGCUUUGCCAUUUGGAUACUAUCAUUCAAAGUGAUCAAGGUAUGUAUGUUAUGCUGAUAGUGCAGUAGCAGCCAUUGUAAAGUAGCCACUCUUGCGGUCGCACUAGUGUGGAAUUCUCGGGUGUCAAGG
B3: ENSMUSG00000061578.107|Ksr2|134:138;220:225 (ssRNA)
RNA: GGGAGUUCUACAGUCCGACGAUCGCUUCGAUAUCCGCAUGCUAGGCCUCUCUGGGGACCAGUCCCUGGCCUUCACCCUUCUCCCAUUUUGUAAGAACACUGUUCUAACUCACCUCAUGCCCACGCUACCCUGGGCAACUGGAGAACACCAUAGCGUUUCAGCUGAUGUGACAUUUGCACACACCUUUACCAGUUCACCAUCAUUCAUGGCUUCCCCCAAAGUCCCGAGUCCUGAGAACCGGGGCUGUGGCAAGAGAGUUCUGCACACAUCUCUCUGUGGGGCUAGCAAUGCCGGGGUUAAGUUCUCUUGCGGUCGCACUAGUGUGGAAUUCUCGGGUGUCAAGG
B4: ENSMUSG00000031028.253|Tub (ssRNA)
RNA: GGGAGUUCUACAGUCCGACGAUCGCUUCGAUAUCCGCAUGCUAAGCUCUUGCCUGUGUGCCAUCUGUGAGAAGCUUCUUGGAGCUGAGACACCAGAGGGAAGCAAAGAGCAUUUAGACAUUGCUUUUUGCUUUGAAAUAGAUAUGUUUGGAAACGCUAAGUAGAAGUUUAAAAAGUAGAGUCAUGUAGAGUCAUGCUUUGAAUAUGUGGGUCAUGCUUUAGAUAUGAAGAGGCUAUGCAGGUAAGGAGGCUGGAUUGAUGUAAAUGGAAGUAGUACUUUAAGAAAGCUCUAGAUUUCCCAGGUCUCUUGCGGUCGCACUAGUGUGGAAUUCUCGGGUGUCAAGG
B5: ENSMUSG00000031028.56|Tub|187:199;217:221 (ssRNA)
RNA: GGGAGUUCUACAGUCCGACGAUCGCUUCGAUAUCCGCAUGCUACCAAGGUCAACACACAUGCCCAGUCCUGGGUCAGUCCCCUGCUGCAGUGGUGUUAUCACACCGGAAAGCCUCUUCACCUGGAGGUACAGAGGGAGAGGAAGCACAAGCCUGGCUGCUGUGGCUCAGCCAUCCACUCAGCCUACGAGUCAGAGACAGUGGGUGUCCCGGGAAGCAGGGGUACAGUGACACACACACAUACUACAGGGCACUCAAGCUCAUACUAGAAAAAGCUCUGGUGGUCAGCAGAAAGCACUCCCACUCUCUUGCGGUCGCACUAGUGUGGAAUUCUCGGGUGUCAAGG
B6: ENSMUSG00000043670.83|Diras1 (ssRNA)
RNA: GGGAGUUCUACAGUCCGACGAUCGCUUCGAUAUCCGCAUGCUAAUCCCAGUCAGGCCCAGAGAGGUUACCUUGCCUCUCCAUCUCUGUCCCUGUGUGCCCAGCCAUGCCCACUGUCCCUGUCCCUCACAUUCUAUCACUGUGACCUCUGGGGAGUGCCCAUUGACCUCAUCUUCCUUCACUAAUAUCUUAUUUCUUUCACCUGAUCCUGUCCUUUCCCCGUGACCUCUGACCUGUGGCCUUCCCUGGGUCCAGAACACCCCUGUCCUCUCCUGUCUGCACACCAGGGUGGAUGGGCCCGAGGGCUCUUGCGGUCGCACUAGUGUGGAAUUCUCGGGUGUCAAGG
B7: ENSMUSG00000028439.194|Fam219a (ssRNA)
RNA: GGGAGUUCUACAGUCCGACGAUCGCUUCGAUAUCCGCAUGCUAAGCCUAUCUGUCCAGGGAACCAGAUUGGUGUCCGAGAUGAGGAAAUGGCUGUGGCCUGGGAAAUCAGUGAGAGGCCGCUUGGGAAUGAGAAUGCAGUGGACUGAAAGCACAGCCUGGCCAUCUGGAACCUGGGUUCUGGUCCCAGCCUCGGCAUUCUCCCUGAGCUCCUAAGCAAUUCCCAGGCUUCUCUAGGGCUUCAGUUCUCACAACUGGAAAAUAAAGAGUAGCUGACAUCACCGACAGAGUCUUUUCAUACCAGACUCUUGCGGUCGCACUAGUGUGGAAUUCUCGGGUGUCAAGG
B8: ENSMUSG00000031028.89|Tub (ssRNA)
RNA: GGGAGUUCUACAGUCCGACGAUCGCUUCGAUAUCCGCAUGCUAGUACAGGGCACUCAAGCUGUAUGUAGAAAAAGCUCUGGUGGUCAGCAGAAAGCACUCCCACUUCAAAAGGGCCCAUUAGGCCCAAAGGGGGUUAGGAGUGGUAGGGAUAGGUGCGUGGCAGGUCCCUGCUAGGAUUGCAGGGGCCUGGCCAUGUGUAUUAGCUGGAGGCUUAGAAUGCUAGCUCAUUUGUUGCUACAGAUUUGCCCAGUGCUUGCACACGUAAGAACCCAGCUCUCAAGGCCAAAUAUCUGAGUGGAUGGCUCUUGCGGUCGCACUAGUGUGGAAUUCUCGGGUGUCAAGG
B9: ENSMUSG00000034801.36|Sos2 (ssRNA)
RNA: GGGAGUUCUACAGUCCGACGAUCGCUUCGAUAUCCGCAUGCUAGCAGAAUUCAAGCCCUCUCUUACCAAAGCUGCCACCAAAGACUUACAAACGGGAGCUUUCCCACCCGCCACUGUAUAGACUGCCUCUGCUGGAAAAUGCAGAAACUCCUCAAUGACCUUGGCCAUAUGUAGUCAUUGACACUGGAAUAGUAUUUGUAAAGGUUUUUAAUUUAUUCAAAAAGACAUAGUAUUUUAGUACUUUUUACAGAAAUGCUACUGAUUAAAUAAGCUCUUAAGAAUUAGUAAACUUGUUGGAUGGCACUCUUGCGGUCGCACUAGUGUGGAAUUCUCGGGUGUCAAGG
B10: ENSMUSG00000043670.328|Diras1 (ssRNA)
RNA: GGGAGUUCUACAGUCCGACGAUCGCUUCGAUAUCCGCAUGCUAUAGCCAGCCCAGGGCCCCCACAGCUGCCACCUGCUCCCAAGCCCCGGGAGUGGCUCCUGGCUGGACAGGGGGUCACAGCCCUUUCUCAGGGACACACCCUGAUAGCACAAUCUCUGGGCCACCCCAGGCUUCUCCUGGCUGGCCUUGCCCAUCCUGGGGAGAACCGGGCUGGGUGGCAGGGGAGGCCGGAGCCCACCCUGGCUGCUGGCCAACCUGCCCAGGCAUCUCUGGUGCUGGGGACCCCGCCAGGCCUCGCUUGCCUCUUGCGGUCGCACUAGUGUGGAAUUCUCGGGUGUCAAGG
B11: ENSMUSG00000043670.177|Diras1 (ssRNA)
RNA: GGGAGUUCUACAGUCCGACGAUCGCUUCGAUAUCCGCAUGCUACGGUGAUAGGACUAGUGGCUGCUGCCCUAGGGCUCUGACAGAAUCUGAGCCUCUUUGCUGGUCAUGUGUACUCUGGAGACUGUCCCCCAUGUCUGCCCUGAGUUACGGAGCCCCUGUGGUAUCUGCGAGACUGUCCAGGAGACUUGAGUGGCUCCUGGGCCUGUGUCCCACCCAGAUGAGGGUGACUUAGAAUUCUGUGUUUAUGUGCCUGUGUGUGUGGAUGGGUGUGUGUCUGUCUUGGGAUGGGGUGUUCUUGCACCCUCUUGCGGUCGCACUAGUGUGGAAUUCUCGGGUGUCAAGG
B12: ENSMUSG00000043670.182|Diras1 (ssRNA)
RNA: GGGAGUUCUACAGUCCGACGAUCGCUUCGAUAUCCGCAUGCUAGGCUCUGACAGAAUCUGAGCCUCUUUGCUGGUCAUGUGUACUCUGGAGACUGUCCCCCAUGUCUGCCCUGAGUUACGGAGCCCCUGUGGUAUCUGCGAGACUGUCCAGGAGACUUGAGUGGCUCCUGGGCCUGUGUCCCACCCAGAUGAGGGUGACUUAGAAUUCUGUGUUUAUGUGCCUGUGUGUGUGGAUGGGUGUGUGUCUGUCUUGGGAUGGGGUGUUCUUGCACCACUUUGUGUUCUUAGUGAGACCACAGUGUACUCUUGCGGUCGCACUAGUGUGGAAUUCUCGGGUGUCAAGG
B13: ENSMUSG00000043670.180|Diras1 (ssRNA)
RNA: GGGAGUUCUACAGUCCGACGAUCGCUUCGAUAUCCGCAUGCUACUGCUGCCCUAGGGCUCUGACAGAAUCUGAGCCUCUUUGCUGGUCAUGUGUACUCUGGAGACUGUCCCCCAUGUCUGCCCUGAGUUACGGAGCCCCUGUGGUAUCUGCGAGACUGUCCAGGAGACUUGAGUGGCUCCUGGGCCUGUGUCCCACCCAGAUGAGGGUGACUUAGAAUUCUGUGUUUAUGUGCCUGUGUGUGUGGAUGGGUGUGUGUCUGUCUUGGGAUGGGGUGUUCUUGCACCACUUUGUGUUCUUAGUGACUCUUGCGGUCGCACUAGUGUGGAAUUCUCGGGUGUCAAGG
B14: ENSMUSG00000043670.175|Diras1 (ssRNA)
RNA: GGGAGUUCUACAGUCCGACGAUCGCUUCGAUAUCCGCAUGCUAAGUCCCUGUGUGCGGUGAUAGGACUAGUGGCUGCUGCCCUAGGGCUCUGACAGAAUCUGAGCCUCUUUGCUGGUCAUGUGUACUCUGGAGACUGUCCCCCAUGUCUGCCCUGAGUUACGGAGCCCCUGUGGUAUCUGCGAGACUGUCCAGGAGACUUGAGUGGCUCCUGGGCCUGUGUCCCACCCAGAUGAGGGUGACUUAGAAUUCUGUGUUUAUGUGCCUGUGUGUGUGGAUGGGUGUGUGUCUGUCUUGGGAUGGGGCUCUUGCGGUCGCACUAGUGUGGAAUUCUCGGGUGUCAAGG
B15: ENSMUSG00000043670.176|Diras1 (ssRNA)
RNA: GGGAGUUCUACAGUCCGACGAUCGCUUCGAUAUCCGCAUGCUAUGUGUGCGGUGAUAGGACUAGUGGCUGCUGCCCUAGGGCUCUGACAGAAUCUGAGCCUCUUUGCUGGUCAUGUGUACUCUGGAGACUGUCCCCCAUGUCUGCCCUGAGUUACGGAGCCCCUGUGGUAUCUGCGAGACUGUCCAGGAGACUUGAGUGGCUCCUGGGCCUGUGUCCCACCCAGAUGAGGGUGACUUAGAAUUCUGUGUUUAUGUGCCUGUGUGUGUGGAUGGGUGUGUGUCUGUCUUGGGAUGGGGUGUUCUCUCUUGCGGUCGCACUAGUGUGGAAUUCUCGGGUGUCAAGG
B16: ENSMUSG00000043670.181|Diras1 (ssRNA)
RNA: GGGAGUUCUACAGUCCGACGAUCGCUUCGAUAUCCGCAUGCUACCCUAGGGCUCUGACAGAAUCUGAGCCUCUUUGCUGGUCAUGUGUACUCUGGAGACUGUCCCCCAUGUCUGCCCUGAGUUACGGAGCCCCUGUGGUAUCUGCGAGACUGUCCAGGAGACUUGAGUGGCUCCUGGGCCUGUGUCCCACCCAGAUGAGGGUGACUUAGAAUUCUGUGUUUAUGUGCCUGUGUGUGUGGAUGGGUGUGUGUCUGUCUUGGGAUGGGGUGUUCUUGCACCACUUUGUGUUCUUAGUGAGACCACCUCUUGCGGUCGCACUAGUGUGGAAUUCUCGGGUGUCAAGG

What follows are binders tested against TDP-43 (Homo sapiens, UniProt Q13148 1-414) (assay: RNA Bind-n-Seq with designed 260-mer pool; 25 mM Tris-HCl, 150 mM KCl, 3 mM MgCl2, BSA (printed 500 mg/mL), 20 units/mL SUPERase IN; pH not stated; 500 nM RNA pool, 1 h, 4 C; TDP-43 5, 50, 500 nM; high values mean tight binding). Conditions: protein: recombinant; tags: SBP (GST cleaved off with PreScission; pGEX-GST-SBP).
TDP-43, sequence (Q13148 whole entry): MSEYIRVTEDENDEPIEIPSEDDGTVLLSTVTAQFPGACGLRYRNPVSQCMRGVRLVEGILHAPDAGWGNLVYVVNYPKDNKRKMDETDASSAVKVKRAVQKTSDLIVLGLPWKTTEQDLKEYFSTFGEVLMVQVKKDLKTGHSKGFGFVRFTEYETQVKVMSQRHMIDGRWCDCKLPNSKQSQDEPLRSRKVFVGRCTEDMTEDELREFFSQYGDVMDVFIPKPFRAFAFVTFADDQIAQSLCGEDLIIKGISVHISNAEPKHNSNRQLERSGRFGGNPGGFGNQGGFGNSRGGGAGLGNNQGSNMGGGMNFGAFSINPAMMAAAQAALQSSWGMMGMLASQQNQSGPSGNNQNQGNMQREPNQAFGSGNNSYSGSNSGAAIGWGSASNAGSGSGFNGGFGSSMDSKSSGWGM
Procedure, shortened: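 Recombinant SBP-tagged TDP-43 at 5, 50 or 500 nM was captured on streptavidin beads, then incubated 1 h at 4 °C with 500 nM of an in vitro-transcribed 260-nt 3′ UTR oligo pool in 25 mM Tris-HCl, 150 mM KCl, 3 mM MgCl2, BSA and SUPERase IN. Bound RNA was washed, eluted with biotin, reverse transcribed, PCR-amplified and sequenced. Binding is R, each oligo's mapped-read-normalized abundance in the bound sample divided by its abundance in input. Duplicates used two independent protein batches.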

Row | Binder | binding signal
1 | B1 | 0.399 R (bound/input frequency ratio)
2 | B2 | 0.0419 R (bound/input frequency ratio)
3 | B3 | 0.895 R (bound/input frequency ratio)
4 | B4 | 2.03 R (bound/input frequency ratio)
5 | B5 | 1.06 R (bound/input frequency ratio)
6 | B6 | 2.21 R (bound/input frequency ratio)
7 | B7 | 0.186 R (bound/input frequency ratio)
8 | B8 | 4.96 R (bound/input frequency ratio)
9 | B9 | 0.12 R (bound/input frequency ratio)
10 | B10 | 0.177 R (bound/input frequency ratio)
11 | B11 | 6.1 R (bound/input frequency ratio)
12 | B12 | 5.77 R (bound/input frequency ratio)
13 | B13 | 6.66 R (bound/input frequency ratio)
14 | B14 | 6.15 R (bound/input frequency ratio)
15 | B15 | 6.8 R (bound/input frequency ratio)
16 | B16 | 6.26 R (bound/input frequency ratio)
